Screens: PubChem, The Scripps Research Institute Molecular Screening Center
ULK1 primary = human ULK1 kinase inhibition, primary screen; hit rate 1.9% among 30,000; AID 1259251; O75385; AlphaScreen Atg13 phosphorylation by ULK1, luminescence; inhibition, % at 5.96 µM; in the data active means inhibition above about 43%;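 further: 0% = median of compound wells and 100% = no enzyme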
ASK1 inh = inhibitors of human ASK1 kinase; AlphaScreen MKK6 phosphorylation by ASK1, luminescence; Q99683; inhibition, % at 7.44 µM; hit rate 0.99% among 22,000; in the data active means inhibition above about 35%;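 further: 0% = median of compound wells and 100% = no enzyme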
Starred values were filed as active, the others as inactive. Rows were chosen to be rich in hits. Some 2.5% of all compounds tested hit in one or more screens of this group.

How did O=C(Nc1ccc(N2CCOCC2)cc1)c1cccc(Nc2ccc(-n3ccnc3)cc2)c1 do in these assays?
ULK1 primary: 44*; ASK1 inh: 14

What do the screens show for `c1cc(-c2ccc3cnc(Nc4ccc(-n5cnc(N6CCOCC6)n5)cc4)nc3c2)ccn1`?
ULK1 primary: 12; ASK1 inh: 5

Results for CC(C)NC(=O)c1cccc(NC(=O)Nc2ccc(-c3ncnc4[nH]ccc34)cc2)c1 ?
ULK1 primary: 47*; ASK1 inh: 15

How did O=C1NC(=O)/C(=C\c2cc(Br)cc(Cl)c2O)S1 do in these assays?
ULK1 primary: 44*

Results for CC(C)N(CCNc1nc(NC2CCC(O)CC2)nc2c1ncn2-c1ccsc1)C(C)C (stereo not given) ?
ULK1 primary: -8; ASK1 inh: -6

Results for O=C(Nc1ccc(N2CCOCC2)cc1)c1cnc(NCCCN2CCCC2=O)s1 ?
ULK1 primary: 56*; ASK1 inh: -5

How did FC(F)(F)Oc1ccc(Nc2nc(NCC3CCCO3)c3[nH]cnc3n2)cc1 (stereo not given) do in these assays?
ULK1 primary: 1; ASK1 inh: 3

Results for O=C(O)c1ccc(OCCN2CCCCC2)cc1 ?
ULK1 primary: -7

What do the screens show for `COc1cc(Nc2nc(Nc3ccc(N4CCOCC4)cc3)ncc2C)cc(OC)c1OC`?
ULK1 primary: 45*; ASK1 inh: 20

What do the screens show for `Cc1ncn(-c2ccc(Nc3nccc(-c4ccc(N5CCCC(O)C5)c(C#N)c4)n3)cc2)n1` (stereo not given)?
ULK1 primary: 80*; ASK1 inh: -7

What do the screens show for `CN1[C@@H]2CC[C@H]1CC(NC(=O)c1cccc(-n3cc(NC(=O)Cc4ccccc4)cn3)c1)C2` (stereo not given in full)?
ULK1 primary: 3; ASK1 inh: -5

What do the screens show for `Cn1cc(-c2nc(Nc3ccc(-n4cnc(N5CCC(O)CC5)n4)cc3)ncc2Cl)cn1`?
ULK1 primary: 71*; ASK1 inh: -95

How did Cc1ccc(-c2ncn(-c3ccc(Nc4nccc(-c5ccc(Cl)nc5)n4)cc3)n2)cn1 do in these assays?
ULK1 primary: -22; ASK1 inh: 28

What do the screens show for `CC(C)[C@@H](O)C(=O)N[C@H]1CC[C@@H](C(=O)Nc2ccc3[nH]ncc3c2)C1`?
ULK1 primary: 1; ASK1 inh: 13

What do the screens show for `CN(C)CCN(C)c1nc(C2COc3ccccc3O2)nc2ccc(-c3cn[nH]c3)cc12` (stereo not given)?
ULK1 primary: 12; ASK1 inh: 28

Results for c1cncc(-c2cc(N3CCc4ccccc4C3)nc(-c3ccncc3)n2)c1 ?
ULK1 primary: -15

How did CN(C)C(=O)C(=O)c1c[nH]c2ccc(Nc3cc(Nc4ccccn4)c(C(F)(F)F)cn3)cc12 do in these assays?
ULK1 primary: 45*; ASK1 inh: 19

What do the screens show for `CC(=O)Nc1ccc(Nc2nc(N3CCN(Cc4ccc5c(c4)OCO5)CC3)nc3c2ncn3-c2ccsc2)cc1`?
ULK1 primary: -3; ASK1 inh: 14

How did Cc1cc(Nc2ccc(N3CCOCC3)cc2)nc(-c2csc3ccccc23)n1 do in these assays?
ULK1 primary: -13; ASK1 inh: 34

What do the screens show for `CCNc1nc(Nc2ccc(N3CCOCC3)cc2)c2cc(OC)c(OC)cc2n1`?
ULK1 primary: 7; ASK1 inh: 43*

Results for CC(=O)Nc1ccc(Nc2nc(-c3c(C)noc3C)nc3c2ncn3-c2ccccc2)cc1 ?
ULK1 primary: 22; ASK1 inh: -64

How did Nc1nc(N2CCOCC2)nc2c1ncn2C1CCCCC1 do in these assays?
ULK1 primary: 4; ASK1 inh: 5

How did COc1ccc(CCNc2nc(-c3ccc(OC)cc3)nc3c2ncn3C2CCCCC2)cc1 do in these assays?
ULK1 primary: -1; ASK1 inh: 1

Results for COc1cc(Nc2nc(NCCOc3ccccc3)c3[nH]cnc3n2)cc(OC)c1OC ?
ULK1 primary: 78*; ASK1 inh: 17

What do the screens show for `O=C(NNC(=O)C(O)(c1ccccc1)c1ccccc1)c1ccccc1`?
ULK1 primary: -9

What do the screens show for `c1ccc(OCCNc2nc(N3CCC(N4CCOCC4)CC3)nc3c2ncn3C2CCCCC2)cc1`?
ULK1 primary: -7; ASK1 inh: 17

Results for Cc1cncc2cccc(NC3CCCN(C(=O)C(O)c4ccc(Cl)cc4)C3)c12 (stereo not given) ?
ULK1 primary: 13; ASK1 inh: -8

How did c1ccc(CN2CCC(Nc3ncnc4nc(Nc5ccncn5)[nH]c34)CC2)cc1 do in these assays?
ULK1 primary: 55*; ASK1 inh: 5

Results for Cc1ncn(-c2ccc(Nc3ncc(Cl)c(-c4cn[nH]c4)n3)cc2)n1 ?
ULK1 primary: 73*; ASK1 inh: -43

What do the screens show for `Nc1cccc(-c2nc3ccc(C(=O)NCCCN4CCCC4=O)cc3s2)c1`?
ULK1 primary: 1; ASK1 inh: 13

How did Nc1nc(NCc2ccc3c(c2)OCO3)cc(Nc2ccc(N3CCOCC3)cc2)n1 do in these assays?
ULK1 primary: 16; ASK1 inh: 33

How did CC(C)n1cnc2c(Nc3ccccc3)nc(NC3CCC(O)CC3)nc21 (stereo not given) do in these assays?
ULK1 primary: 56*; ASK1 inh: 2

What do the screens show for `COc1cc(Nc2cc(-c3cccc(C(C)=O)c3)ncn2)cc(OC)c1OC`?
ULK1 primary: -1; ASK1 inh: 3
